In the library only some 1.1% were active in any assay of this set; here they are far more common.
NR5A2 inv ag: suppresses constitutive activity of human LRH-1 | HEK293T StAR-luciferase reporter, LRH-1 transfected, 24 h | actives 0.13% (n = 360,000) | inhibition, % at 3.6 µM | O00482 | AID 602396;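 active means inhibition above the mean inhibition of all tested compounds plus 3 SD, cut at about 73% in these data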;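 further: 0% = DMSO wells and 100% = reporter-only cells lacking LRH-1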
SRC1 inh: inhibitors of human steroid receptor coactivator 1 (SRC1). Q15788. HEK293 GAL4-SRC1 luciferase reporter, luminescence. inhibition, % at 3.6 µM. actives 0.12% (n = 360,000). AID 588354;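 active means inhibition above the campaign mean plus 3 SD, with each screening campaign given its own cutoff, cut at about 60% in these data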;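 further: 0% = DMSO treated cells and 100% = gossypol at 36 µM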
Target sequence (Q15788 whole entry, looked up, the tested form may be a part): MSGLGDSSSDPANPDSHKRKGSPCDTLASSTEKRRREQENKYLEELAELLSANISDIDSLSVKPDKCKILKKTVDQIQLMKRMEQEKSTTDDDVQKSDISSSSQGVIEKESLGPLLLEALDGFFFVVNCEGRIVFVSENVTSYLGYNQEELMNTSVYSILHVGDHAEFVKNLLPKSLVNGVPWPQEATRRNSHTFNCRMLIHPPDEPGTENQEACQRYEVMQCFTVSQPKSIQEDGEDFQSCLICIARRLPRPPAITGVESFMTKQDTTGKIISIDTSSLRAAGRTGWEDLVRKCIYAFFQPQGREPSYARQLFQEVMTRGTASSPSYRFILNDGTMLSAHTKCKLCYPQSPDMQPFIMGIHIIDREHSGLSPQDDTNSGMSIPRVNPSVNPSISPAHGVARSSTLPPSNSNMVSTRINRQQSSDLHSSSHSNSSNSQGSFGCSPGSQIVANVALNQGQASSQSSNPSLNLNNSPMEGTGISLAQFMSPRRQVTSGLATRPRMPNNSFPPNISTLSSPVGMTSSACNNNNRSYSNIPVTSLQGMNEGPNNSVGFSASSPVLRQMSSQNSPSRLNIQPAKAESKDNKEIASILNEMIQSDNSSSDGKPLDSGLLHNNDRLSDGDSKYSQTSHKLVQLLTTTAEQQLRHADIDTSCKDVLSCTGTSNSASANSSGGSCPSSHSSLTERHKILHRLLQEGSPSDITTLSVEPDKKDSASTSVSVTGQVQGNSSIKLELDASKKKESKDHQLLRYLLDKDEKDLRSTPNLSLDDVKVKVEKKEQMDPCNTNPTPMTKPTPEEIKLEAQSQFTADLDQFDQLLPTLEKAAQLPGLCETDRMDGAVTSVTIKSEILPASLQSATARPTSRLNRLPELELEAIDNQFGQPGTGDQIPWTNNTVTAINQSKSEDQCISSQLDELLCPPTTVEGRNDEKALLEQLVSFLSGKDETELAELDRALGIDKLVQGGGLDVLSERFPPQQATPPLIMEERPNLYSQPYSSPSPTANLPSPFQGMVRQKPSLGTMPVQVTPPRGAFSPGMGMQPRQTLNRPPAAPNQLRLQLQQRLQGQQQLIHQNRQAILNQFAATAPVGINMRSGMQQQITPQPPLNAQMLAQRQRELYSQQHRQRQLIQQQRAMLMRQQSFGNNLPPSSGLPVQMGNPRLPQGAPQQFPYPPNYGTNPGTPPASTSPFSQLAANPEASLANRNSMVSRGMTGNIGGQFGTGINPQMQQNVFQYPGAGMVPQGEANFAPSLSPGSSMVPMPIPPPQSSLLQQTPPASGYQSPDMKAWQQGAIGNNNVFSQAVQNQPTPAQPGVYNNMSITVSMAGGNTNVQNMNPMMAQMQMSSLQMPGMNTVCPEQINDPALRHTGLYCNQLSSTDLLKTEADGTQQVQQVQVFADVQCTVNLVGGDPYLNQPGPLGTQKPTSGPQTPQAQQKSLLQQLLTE
SRC2 inh: human SRC2 (NCOA2) inhibition. actives 0.17% (n = 370,000). HEK293 GAL4-SRC2 luciferase reporter, luminescence. inhibition, % at 9 µM. Q15596. AID 651957;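 active means inhibition above the mean inhibition of all tested compounds plus 3 SD, set per campaign, cut at about 52% in these data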;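 further: 0% = DMSO treated cells and 100% = cells given Gossypol at 36 µM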
SRC3 inh: inhibits human SRC3 coactivator. inhibition, % at 3.6 µM. AID 588352. actives 0.17% (n = 360,000). HEK293 GAL4-SRC3 luciferase reporter, luminescence;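 active means inhibition above a per-campaign cutoff, the mean of all compounds plus 3 SD, cut at about 60% in these data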;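 further: 0% = DMSO-treated cells and 100% = gossypol-treated cells at 36 µM; higher means less SRC3-driven luciferase light from the GAL4 reporter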
Shn3 inh set2: inhibitors of Schnurri-3 3'UTR reporter in osteoblasts | Clone20 osteoblast Shn3 3'UTR firefly luciferase, 24 h | inhibition, % at 12.5 µM | actives 0.52% (n = 360,000) | AID 588674;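 active means mean inhibition of at least 75% with every replicate also reaching 75%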;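 further: 0% = median of neutral control wells and 100% = pilot-screen positive control compound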
Gli-Sufu block: Gli-Sufu pathway antagonism | AID 588413 | Sufu-KO-LIGHT fibroblasts, Gli luciferase reporter luminescence | actives 0.74% (n = 340,000) | inhibition, % at 5 µM;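 active means inhibition above about 55%, limit read from the data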;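 further: 0% = DMSO-treated cells and 100% = wells with medium but no cells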
Gli-Sufu confirm: confirmation of Gli-SUFU pathway antagonists | shares compounds with Gli-Sufu block | Sufu-KO-LIGHT cells, Gli luciferase reporter, luminescence | inhibition, % at 5 µM | actives 40% (n = 2,500) | AID 602428;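 active means mean inhibition at 5 µM reaching about 45%, limit read from the data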;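 further: plate controls were DMSO-treated cells for no effect and wells lacking cells for full effect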
Gli cytotox: cytotoxic in Gli-SUFU antagonist counter-screen | shares compounds with Gli-Sufu block | Sufu-KO-LIGHT cells cytotoxicity, ATP luminescence | cytotoxicity, % at 5 µM | actives 32% (n = 2,500);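 active means mean cytotoxicity at 5 µM above about 25%, limit read from the data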;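 further: cells exposed to compound overnight for roughly 16 to 18 hours; plate controls were DMSO wells with cells for no effect and medium without cells for full effect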
Wnt3a counter: inhibits Wnt3a reporter, counter-screen for Gli-SUFU antagonists; shares compounds with Gli-Sufu block; Wnt-LIGHT cells, Wnt3a-driven luciferase reporter, luminescence; inhibition, % at 6.25 µM; actives 20% (n = 2,500); AID 651995;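 active means mean inhibition above about 25%, limit read from the data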
The depositor's hits bear a star.

Results for O=C(c1cc(F)ccc1F)N1CCC(N2CCC(C(=O)N3CCCC3)CC2)CC1 ?
NR5A2 inv ag: 4.7; SRC1 inh: 11.0; SRC2 inh: -15.2; SRC3 inh: -24.5; Shn3 inh set2: -27.5; Gli-Sufu block: 56.7*; Gli-Sufu confirm: 13.3; Gli cytotox: 18.0; Wnt3a counter: -19.4

What do the screens show for `O=C(CC(Cc1ccccc1)C(=O)O)Nc1cccc(C(F)(F)F)c1` (stereo unspecified)?
NR5A2 inv ag: 3.8; SRC1 inh: 8.0; SRC2 inh: -0.1; SRC3 inh: -2.5; Shn3 inh set2: 10.3; Gli-Sufu block: 53.5; Gli-Sufu confirm: 12.7; Gli cytotox: 11.4; Wnt3a counter: -3.1

What do the screens show for `CCCCNS(=O)(=O)/C=C/c1cc(C)ccc1CNC(=O)OC(C)(C)C`?
SRC2 inh: 19.3

Results for Cc1ccc(NC(=O)CSc2ccc3c(c2)OCCO3)c(O)c1 ?
NR5A2 inv ag: 44.9; SRC1 inh: -2.9; SRC2 inh: 17.8; SRC3 inh: 31.3; Shn3 inh set2: 81.6; Gli-Sufu block: 73.2*; Gli-Sufu confirm: 69.3*; Gli cytotox: 42.6*; Wnt3a counter: 51.4*

What do the screens show for `CCOC(=O)C1(CCOc2ccccc2)CCN(Cc2cc(OC)c3c(c2)OCO3)CC1`?
NR5A2 inv ag: 5.6; SRC1 inh: 8.9; SRC2 inh: 5.7; SRC3 inh: 28.5; Shn3 inh set2: 39.3; Gli-Sufu block: 54.4; Gli-Sufu confirm: 16.1; Gli cytotox: 9.3; Wnt3a counter: -19.6

What do the screens show for `Cc1cccc(-c2cccc3c4c([nH]c23)[C@@H]2C[C@H](N(C)C(=O)OCc3ccccc3)[C@H]([C@H](C)O)CN2CC4)c1`?
SRC2 inh: -8.4

What do the screens show for `COc1ccc(/C=C/c2cccc[n+]2C)c(O)c1`?
NR5A2 inv ag: -2.2; SRC1 inh: -20.1; SRC2 inh: 6.9; SRC3 inh: -7.9; Shn3 inh set2: -4.8; Gli-Sufu block: 33.7

Results for CCCCNCCCOc1cccc(Cl)c1Cl ?
NR5A2 inv ag: 9.1; SRC1 inh: 4.6; SRC2 inh: 13.1; SRC3 inh: 1.4; Shn3 inh set2: -5.8; Gli-Sufu block: 62.2*; Gli-Sufu confirm: 9.7; Gli cytotox: 24.7; Wnt3a counter: -52.6

How did CC(=O)OCC1=C(C(=O)O)N2C(=O)C(NC(=O)c3ccc(COc4c(C)cccc4Cl)o3)C2SC1 (stereo unspecified) do in these assays?
NR5A2 inv ag: 9.2; SRC1 inh: -1.9; SRC2 inh: -22.7; SRC3 inh: -7.3; Shn3 inh set2: 0.8; Gli-Sufu block: 7.9

How did CCOc1ccc(NCC(=O)c2ccc(C)cc2)cc1 do in these assays?
NR5A2 inv ag: -5.0; SRC1 inh: -0.7; SRC2 inh: -1.6; SRC3 inh: -8.4; Shn3 inh set2: 26.9; Gli-Sufu block: 60.9*; Gli-Sufu confirm: -4.7; Gli cytotox: 20.9; Wnt3a counter: -77.2

Results for Cc1cc(C)c(CN2CCC(n3nccc3NC(=O)C3CCOC3)CC2)cc1C (stereo unspecified) ?
NR5A2 inv ag: 13.0; SRC1 inh: -21.0; SRC2 inh: 14.5; SRC3 inh: 3.0; Shn3 inh set2: -5.3; Gli-Sufu block: 15.1

Results for CC[N+]1=C(C)C(C)(C)c2cc(C)ccc21 ?
NR5A2 inv ag: 14.5; SRC1 inh: -23.6; SRC2 inh: 20.4; SRC3 inh: 5.3; Shn3 inh set2: 89.4*; Gli-Sufu block: 56.8*; Gli-Sufu confirm: 45.5*; Gli cytotox: 16.8; Wnt3a counter: -3.0

Results for COc1cccc(-c2nnc3n2N=C(c2ccc(Cl)cc2)CS3)c1 ?
SRC2 inh: 22.6

What do the screens show for `COc1cc(NC(=O)Cc2nn(C)c(=O)c3ccccc23)cc(OC)c1`?
NR5A2 inv ag: 19.6; SRC1 inh: -5.2; SRC2 inh: 3.0; SRC3 inh: 22.7; Shn3 inh set2: 76.5; Gli-Sufu block: 24.2

How did COC(=O)[C@H]1C[C@@]2(c3ccccc3)c3ccccc3N[C@H]2N1 do in these assays?
SRC2 inh: -23.9

Results for COc1ccc(-c2cc(C)no2)cc1S(=O)(=O)NCC(C)c1ccccc1 (stereo unspecified) ?
NR5A2 inv ag: 6.7; SRC1 inh: 9.0; SRC2 inh: -0.9; SRC3 inh: -0.7; Shn3 inh set2: -0.2; Gli-Sufu block: 75.5*; Gli-Sufu confirm: 27.2; Gli cytotox: 6.8; Wnt3a counter: -38.9

How did COc1ccc(C(=O)NNC(=S)NC(=O)c2ccc(F)cc2)cc1Br do in these assays?
NR5A2 inv ag: -7.2; SRC1 inh: -9.0; SRC2 inh: -26.4; SRC3 inh: 10.3; Shn3 inh set2: -44.9; Gli-Sufu block: 1.1

What do the screens show for `COc1ccc(Cn2cc(CN3CC=CS3(=O)=O)nn2)cc1`?
SRC2 inh: -9.1

Results for Cc1cccc(NS(=O)(=O)c2ccc(C)c(NS(=O)(=O)c3cccs3)c2)c1 ?
NR5A2 inv ag: 3.9; SRC1 inh: -22.4; SRC2 inh: -14.9; SRC3 inh: -2.3; Shn3 inh set2: 0.3; Gli-Sufu block: 96.4*; Gli-Sufu confirm: 13.5; Gli cytotox: 11.9; Wnt3a counter: -11.0

What do the screens show for `O=C(CCc1nc2ccccc2c(=O)[nH]1)OCc1ccc(-c2ccccc2)cc1`?
NR5A2 inv ag: 5.9; SRC1 inh: -10.9; SRC2 inh: -6.5; SRC3 inh: -1.2; Shn3 inh set2: 12.4; Gli-Sufu block: 96.5*; Gli-Sufu confirm: 20.9; Gli cytotox: 4.2; Wnt3a counter: -36.1

Results for Cc1c(C(C)C)c(=O)n(-c2ccc(S(=O)(=O)N3CCOCC3)cc2)n1C ?
NR5A2 inv ag: 6.0; SRC1 inh: -6.5; SRC2 inh: -73.1; SRC3 inh: -1.4; Shn3 inh set2: -5.4; Gli-Sufu block: 4.1

Results for CC1=NN(C(N)=S)C(=O)C1N=Nc1ccc(O)cc1 (stereo unspecified) ?
NR5A2 inv ag: -20.6; SRC1 inh: -30.9; SRC2 inh: 4.5; SRC3 inh: -35.5; Shn3 inh set2: 43.2; Gli-Sufu block: 57.4*; Gli-Sufu confirm: 39.4; Gli cytotox: 11.2; Wnt3a counter: -62.9

What do the screens show for `O=C(Cn1nnc(-c2ccccc2F)n1)Nc1ccc(F)cc1F`?
SRC2 inh: -6.4

How did C/C(=N\NC(=O)C(=O)Nc1ccc(C)cc1)c1ccncc1 do in these assays?
NR5A2 inv ag: -4.5; SRC1 inh: 2.5; SRC2 inh: -2.2; SRC3 inh: 9.0; Shn3 inh set2: 10.3; Gli-Sufu block: 4.4

High-throughput results deposited in PubChem by several laboratories.
